Where a name gives a salt, the structure may show the parent alone.

The subject of this assay is Saccharomyces cerevisiae BY4741 SeMeCo community. Put plainly: z-score of subpopulation abundance vs DMSO median, subpopulation auxotrophic for HUM; higher = larger share of this subpopulation than in DMSO controls. The following applies: 10 µM; 24 h; SM minimal medium; subpopulation (auxotrophy): HUM. Here is the method: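 Fluorescent four-plasmid SeMeCo (self-establishing metabolically cooperating S. cerevisiae BY4741 community; plasmids pH-mRuby2, pL-mWasabi, pU-eCFP, pM-TagRFP657) was grown 24 h in minimal SM medium with each Selleck FDA-approved drug at 10 µM in 384-well plates. Cells were fixed and imaged by high-content confocal microscopy. For each auxotrophic subpopulation (and the prototroph), a z-score gives the deviation from the DMSO vehicle-control population median.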
As for `CO/N=C(\C(=O)N[C@@H]1C(=O)N2C(C(=O)O)=C(CSc3nc(=O)c(O)nn3C)CS[C@H]12)c1csc(N)n1` [Ceftriaxone Sodium Trihydrate], the “z-score of subpopulation abundance” value is -2.14.

Take `CC(C(=O)O)c1ccc2c(c1)CC(=O)c1ccccc1S2` (stereo not given) [Zaltoprofen]: the “z-score of subpopulation abundance” value was -0.7.

Take `CNCC[C@H](Oc1cccc2ccccc12)c1cccs1` [Duloxetine HCl]: the “z-score of subpopulation abundance” value was -0.47.

For `CO/N=C(\C(=O)N[C@@H]1C(=O)N2C(C(=O)OC(C)OC(C)=O)=C(COC(N)=O)CS[C@H]12)c1ccco1` (stereo not given in full) [Cefuroxime axetil], the “z-score of subpopulation abundance” value was 0.05.

Turning to `OCc1ccccc1O[C@@H]1O[C@H](CO)[C@@H](O)[C@H](O)[C@H]1O` [Salicin], the “z-score of subpopulation abundance” value is -0.09.

`CCCCCCCCc1ccc(CCC(N)(CO)CO)cc1` [Fingolimod]: the “z-score of subpopulation abundance” value is -1.31.

`Nc1ccc(S(=O)(=O)Nc2ccnn2-c2ccccc2)cc1` [Sulfaphenazole]: the “z-score of subpopulation abundance” value was -0.72.

Regarding `CN1C2CCCC1CC(NC(=O)c1nn(C)c3ccccc13)C2` (stereo not given) [Granisetron HCl], the “z-score of subpopulation abundance” value was 0.03.

`O=C1C(CC[S+]([O-])c2ccccc2)C(=O)N(c2ccccc2)N1c1ccccc1` (racemic) [(+/-)-Sulfinpyrazone]: the “z-score of subpopulation abundance” value amounted to 0.22.

Turning to `Cc1onc(-c2ccccc2)c1C(=O)N[C@@H]1C(=O)N2[C@@H]1SC(C)(C)[C@@H]2C(=O)O` [Oxacillin sodium monohydrate], the “z-score of subpopulation abundance” value turned out to be 0.65.

For `CCN1CCC[C@H]1CNC(=O)c1cc(S(N)(=O)=O)ccc1OC` [Levosulpiride], the “z-score of subpopulation abundance” value turned out to be 0.24.

As to `C[C@]12CC[C@@H]3c4ccc(OC(=O)c5ccccc5)cc4CC[C@H]3[C@@H]1CC[C@@H]2O` [Estradiol Benzoate], the “z-score of subpopulation abundance” value was 0.38.

As for `Cc1ncc([N+](=O)[O-])n1C` [Dimetridazole], the “z-score of subpopulation abundance” value is 0.28.

Consider `Cc1c(C(N)=O)cc([N+](=O)[O-])cc1[N+](=O)[O-]` [Dinitolmide], for which the “z-score of subpopulation abundance” value is -0.56.

Turning to `CC(C)[N+](C)(CCOC(=O)C1c2ccccc2Oc2ccccc21)C(C)C` [Propantheline bromide], the “z-score of subpopulation abundance” value was -1.29.

For `COc1ccc(C(C)=O)c(O)c1` [Paeonol], the “z-score of subpopulation abundance” value turned out to be 0.18.

On to `CO[C@H]1C[C@@H]2CC[C@@H](C)[C@@](O)(O2)C(=O)C(=O)N2CCCC[C@H]2C(=O)O[C@H]([C@H](C)C[C@@H]2CC[C@@H](OC(=O)C(C)(CO)CO)[C@H](OC)C2)CC(=O)[C@H](C)/C=C(\C)[C@@H](O)[C@@H](OC)C(=O)[C@H](C)C[C@H](C)/C=C/C=C/C=C/1C`, for which the “z-score of subpopulation abundance” value came to 28.7.

Regarding `N[C@@H]1CONC1=O` [D-Cycloserine], the “z-score of subpopulation abundance” value worked out at 0.3.

Take `O=C1NC(=O)C(c2ccccc2)(c2ccccc2)N1` [Phenytoin]: the “z-score of subpopulation abundance” value was found to be 0.18.

`CN[C@@H]1[C@@H](O)[C@@H](O[C@@H]2[C@@H](O)[C@H](O[C@H]3O[C@H](CN)[C@@H](O)[C@H](O)[C@H]3O)[C@@H](N)C[C@H]2NC(=O)[C@@H](O)CN)OC[C@]1(C)O` [Isepamicin Sulphate]: the “z-score of subpopulation abundance” value was 0.82.

On to `NC(=O)N/N=C/c1ccc([N+](=O)[O-])o1` [Nitrofural], for which the “z-score of subpopulation abundance” value is -0.73.

For `CO/N=C(\C(=O)N[C@@H]1C(=O)N2C(C(=O)OCOC(=O)C(C)(C)C)=C(/C=C\c3scnc3C)CS[C@H]12)c1csc(N)n1` [Cefditoren Pivoxil], the “z-score of subpopulation abundance” value stood at 0.78.

With `Nc1nc2c(ncn2COCCO)c(=O)[nH]1` [Aciclovir], the “z-score of subpopulation abundance” value is -1.32.

As for `O=c1[nH]c(=O)n([C@H]2C[C@H](O)[C@@H](CO)O2)cc1I` [Idoxuridine], the “z-score of subpopulation abundance” value is -0.68.

As to `Cc1c(-c2ccc(O)cc2)n(Cc2ccc(OCCN3CCCCCC3)cc2)c2ccc(O)cc12` [Bazedoxifene Acetate], the “z-score of subpopulation abundance” value is -0.26.

Regarding `CC(C)[C@H]1CC[C@H](C(=O)N[C@H](Cc2ccccc2)C(=O)O)CC1` [Nateglinide], the “z-score of subpopulation abundance” value is -0.11.

Consider `Nc1nc2[nH]cc(CCc3ccc(C(=O)N[C@@H](CCC(=O)O)C(=O)O)cc3)c2c(=O)[nH]1` [Pemetrexed], for which the “z-score of subpopulation abundance” value is -4.52.

Turning to `O=C1c2c(O)ccc(O)c2C(=O)c2c(NCCNCCO)ccc(NCCNCCO)c21` [Mitoxantrone 2HCl], the “z-score of subpopulation abundance” value is -6.42.

As for `C[C@]12CC[C@@H]3c4ccc(O)cc4C[C@@H](CCCCCCCCC[S+]([O-])CCCC(F)(F)C(F)(F)F)[C@H]3[C@@H]1CC[C@@H]2O` (stereo not given in full) [Fulvestrant], the “z-score of subpopulation abundance” value is 1.23.

On to `Cc1ccsc1/C=C/C1=NCCCN1C` [Morantel tartrate], for which the “z-score of subpopulation abundance” value was -0.08.

As for `CCC[C@@H]1C[C@@H](C(=O)N[C@@H]([C@H]2O[C@H](SC)[C@H](OP(=O)(O)O)[C@@H](O)[C@H]2O)[C@H](C)Cl)N(C)C1` [Clindamycin Phosphate], the “z-score of subpopulation abundance” value worked out at 0.81.

On to `COCCCN1CCC(NC(=O)c2cc(Cl)c(N)c3c2OCC3)CC1` [Prucalopride Succinate], for which the “z-score of subpopulation abundance” value was determined as 1.42.

On to `CN(Cc1ccc(C(C)(C)C)cc1)Cc1cccc2ccccc12` [Butenafine HCl], for which the “z-score of subpopulation abundance” value is -1.45.

`C[C@@H](O)[C@H]1C(=O)N2C(C(=O)O)=C(S[C@@H]3CN[C@H](C(=O)N(C)C)C3)[C@H](C)[C@H]12` [Meropenem]: the “z-score of subpopulation abundance” value was determined as 0.12.

Turning to `CCCCNC(=O)NS(=O)(=O)c1ccc(C)cc1` [Tolbutamide], the “z-score of subpopulation abundance” value is -0.36.

`CCOC(=O)C1=C(COCCN)NC(C)=C(C(=O)OC)C1c1ccccc1Cl` (stereo not given) [Amlodipine Besylate]: the “z-score of subpopulation abundance” value was -6.15.

On to `CN1CCN(C2=Nc3cc(Cl)ccc3Nc3ccccc32)CC1` [Clozapine], for which the “z-score of subpopulation abundance” value worked out at 0.23.

As for `CO/N=C(\C(=O)N[C@@H]1C(=O)N2C(C(=O)O)=C(CSC(=O)c3ccco3)CS[C@H]12)c1csc(N)n1` [Ceftiofur HCl], the “z-score of subpopulation abundance” value was 2.38.

As for `COc1cc(N)c(Cl)cc1C(=O)NC1CCN(CCCOc2ccc(F)cc2)CC1OC` (stereo not given) [Cisapride], the “z-score of subpopulation abundance” value was -0.94.

In the case of `O=C(O)CCNC(=O)c1ccccc1` [Betamipron], the “z-score of subpopulation abundance” value was -0.33.

The record behind these values is the supplement of paper PMC8975748.
